According to PubChem BioAssay AID624172 (National Center for Advancing Translational Sciences (NCATS), 2012):
Among all 380,000 compounds or so, about 25 (0.007%) were called active. Calls come from the whole dose curve; as a rule, active = well fitted activation curve with a large enough effect; inconclusive = small, poorly fitted or top-dose-only effect; inactive = no such curve, though single readings can be large or run the other way. These entries were drawn from the full list.

Target: Glucagon-like peptide 1 receptor (Homo sapiens) (UniProt P43220)
Test: qHTS of GLP-1 Receptor Agonists
Settings: HEK293 GLP-1R CRE-luciferase, luminescence, 4-6 h, cells express a hypersensitive GLP-1R form; series mostly up to 45.6 µM
Description: The overall goal of this project was to develop a novel assay for discovering small molecule ligands for class B1 G protein-coupled receptors (GPCRs). Very few agonists (or inverse agonists) with generally weak activity for this entire group of physiologically important receptors are known to date. To establish proof-of-principle that this critical bottleneck can be overcome with a suitable screening approach, our studies focused on the class B1 receptor for glucagon-like peptide-1 (GLP-1R), a potential therapeutic target for diabetes and neurodegenerative disease.
The assay was developed in a "mix and measure" format using a cell-based functional readout. Toward this goal, stably transfected HEK293 cell clones were established that co-express (i) a cAMP-responsive luciferase reporter gene, and (ii) GLP-1Rs that upon ligand interaction either stimulate (agonists) or inhibit (inverse agonists) luciferase activity. In different cell lines to be used for screening, expressed GLP-1Rs are specifically optimized for high sensitivity detection of either weak agonists (hypersensitive receptor) or inverse agonists (constitutively active receptor mutant). In addition, control cell lines were developed that express either the cAMP-responsive reporter gene without recombinant GLP-1Rs (enabling initial exclusion of GLP-1R independent effects of candidate probes), or the reporter gene together with wild type GLP-1Rs (for confirmation of probe activity at this receptor), or the reporter gene in combination with the constitutively active orphan receptor GPR119 (enabling initial exclusion of GLP-1R independent inhibitory effects of candidate inverse agonists).
To that end, this assay was optimized for 1536-well format and screened against the MLSMR.
NIH Molecular Libraries Probe Production Network [MLPCN]
NIH Chemical Genomics Center [NCGC]
PI Name: Martin Beinborn, Tufts Medical Center
In a white solid 1536-well plate, 6 uL of cells are dispensed in DMEM without phenol red, 10% Nu serum, and 1% pen-strep medium. The plates are then incubated for 12 hours at 37 deg C at 5% CO2 before 23 nL of compounds are added. After a 4-6 hr incubation at37 deg C and 5% CO2, 3 uL of detection reagent are added and after a 12 min incubation at RT, a luminescent read is obtained on the ViewLux.

Chain of Glucagon-like peptide 1 receptor (Homo sapiens) (P43220 whole entry, looked up): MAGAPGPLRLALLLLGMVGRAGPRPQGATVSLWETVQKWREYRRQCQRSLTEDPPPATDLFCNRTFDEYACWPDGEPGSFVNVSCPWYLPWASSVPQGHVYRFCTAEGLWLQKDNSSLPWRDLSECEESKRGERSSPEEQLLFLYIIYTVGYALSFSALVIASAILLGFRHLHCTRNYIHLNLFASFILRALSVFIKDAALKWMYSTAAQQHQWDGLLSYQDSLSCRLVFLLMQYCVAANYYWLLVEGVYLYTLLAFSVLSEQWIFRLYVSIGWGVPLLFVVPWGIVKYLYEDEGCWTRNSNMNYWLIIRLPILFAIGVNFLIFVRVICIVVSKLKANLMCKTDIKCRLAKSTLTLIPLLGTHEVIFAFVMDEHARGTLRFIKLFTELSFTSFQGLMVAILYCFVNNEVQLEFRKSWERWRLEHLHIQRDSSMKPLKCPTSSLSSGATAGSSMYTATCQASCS

outcome, inactive:
COC(=O)[C@@H]1CC2=CC(=O)CC[C@]2(C)[C@@]23O[C@@H]2C[C@@]2(C)[C@@H](CC[C@@]24CCC(=O)O4)[C@H]13
OCC(CO)NC1C[C@](O)(CO)[C@@H](O)[C@H](O)[C@H]1O (some centres not stated)
Cc1ccccc1NC(=O)Cn1c(=O)n(Cc2ccco2)c(=O)c2ccc(C(=O)NC3CCCC3)cc21
CC(=O)O[C@]1(C(C)=O)CC[C@@H]2[C@@H]3C=C(C)C4=CC(=O)CC[C@@]4(C)[C@H]3CC[C@]21C
C[C@]12CC[C@@H]3c4ccc(O)cc4C[C@@H](CCCCCCCCCS(=O)CCCC(F)(F)C(F)(F)F)C3[C@@H]1CC[C@@H]2O (some centres not stated)
Cc1nn(-c2ccc(F)cc2)c(-n2cccc2)c1C(=O)N1CCN(c2ccccc2)CC1
O=C(CCCCn1c(=O)c2ccccc2n(CC(=O)Nc2cccc(C(F)(F)F)c2)c1=O)NCc1ccc2c(c1)OCO2
COc1cccc(NC(=O)CSc2cc(=O)n(C)c3ccc(Cl)cc23)c1
CCc1ccccc1NS(=O)(=O)c1ccc2nc(-c3ccccc3)[nH]c2c1
Cc1ccc(C)c(N2CCN(C(=O)CCc3c(C)nc4c(c3C)c(=O)n(C)c(=O)n4C)CC2)c1
O=C(Nc1cccc(C(F)(F)F)c1)c1cc(Br)cc(Br)c1O
CCOC(=O)c1ccc(N2C(=O)c3n[nH]c(C)c3C2c2ccc(O)c(OC)c2)cc1 (configuration not stated)
CCc1ccc(NC(=O)CN2CCSc3ccc(S(=O)(=O)N4CCCC4)cc32)cc1
C=C1C(=CC=C2CCC[C@]3(C)[C@@H]([C@H](C)C=C[C@H](C)C(C)C)CC[C@@H]23)C[C@@H](O)C[C@@H]1O
CCOc1ccc(NC(=O)Cn2cc(C(=O)c3ccc(C)cc3)c(=O)c3cc4c(cc32)OCCO4)cc1
CCOC(=O)c1oc2ccc(S(=O)(=O)n3nc(-c4ccccc4OC)cc3N)cc2c1C
COc1ccc(S(=O)(=O)n2nc(C)c(S(=O)(=O)N3CCCCCC3)c2C)cc1
CCN(C(=O)c1sc2cc(OC)ccc2c1Cl)c1ccccc1
CN(C)c1ccc(NC(=O)CSc2nc(-c3ccco3)cc(C(F)(F)F)n2)cc1
CCCCC(=O)OCC(=O)[C@H]1[C@H](C)C[C@@H]2[C@@H]3C[C@@H](F)C4=CC(=O)C=C[C@]4(C)[C@@]3(F)[C@@H](O)C[C@@]21C
COc1ccc(NC(=O)Cn2c(=O)cc(C)c3c(C)nn(-c4cccc(Cl)c4C)c32)cc1OC
CCCCCCCCCc1ccc(OCCOCCOCCOCCOCCOCCOCCOCCOCCO)cc1
COc1cc(CNCCSc2nnnn2C)ccc1OCc1c(F)cccc1Cl
Cc1cccc(N2CCN(C(=O)c3cc4c(=O)oc5ccccc5c4s3)CC2C)c1 (configuration not stated)
CC(C)(O/N=C(\C(=O)N[C@@H]1C(=O)N2C(C(=O)[O-])=C(C[n+]3ccccc3)CS[C@@H]12)c1csc(N)n1)C(=O)O
COc1ccccc1NC(=O)C1=C(C)Nc2ncnn2C1c1sccc1C (configuration not stated)
CCC(CCC(C)C1CCC2C3CC=C4CC(O)CC[C@@]4(C)C3CC[C@@]12C)C(C)C (some centres not stated)
Cc1sc2ncn(CC(=O)N3CCN(c4ccc(F)cc4)CC3)c(=O)c2c1S(=O)(=O)N1CCN(c2ncccn2)CC1
Cc1cccc(NC(=O)Cn2c(C(F)(F)F)nc3ccccc32)c1C
COc1cc(OC)cc(C(=O)Nc2ccc3nc(Nc4cccc(C(F)(F)F)c4)cc(C)c3c2)c1
CC(=O)Oc1ccccc1C(=O)Nc1ncc([N+](=O)[O-])s1
COc1ccccc1CNC(=O)CCn1c(=O)c2ccccc2n(CC(=O)Nc2ccc(Br)cc2F)c1=O
Cc1ccc(N2CCN(C(=O)CCc3c(C)nc4c(c3C)c(=O)n(C)c(=O)n4C)CC2)c(C)c1
C/C=C1\C2C=C(C)CC1(N)c1ccc(=O)[nH]c1C2 (configuration not stated)
CC(=O)NC(=O)c1ccccc1O
CCCOc1ccc(-c2cccc(NS(=O)(=O)c3ccccc3)c2)nn1
Cc1ccc(S(=O)(=O)NC(=O)NN2C[C@H]3CCC[C@@H]3C2)cc1
COc1ccc(-c2c(C)nn3c(N4CCC(C(=O)NCCC(C)C)CC4)cc(C)nc23)cc1OC
CN(C)CCCSc1ccccc1NC(=O)/C=C/c1ccccc1
CCOC(=O)c1c(NC(=O)c2ccc(S(=O)(=O)N3CCCC(C)C3)cc2)sc2c1CCN(C(C)C)C2 (configuration not stated)
C[N+](C)(CCOc1ccccc1)Cc1cccs1 (tested in a mixture with another compound)
CCOc1ccccc1NC(=O)C1=C(C)Nc2ncnn2C1c1ccc(NC(C)=O)cc1 (configuration not stated)
COc1cccc(CNCCSc2nnnn2C)c1OCc1ccccc1Cl
CCc1ccc(C(=O)CC2(O)C(=O)N(CCc3ccccc3)c3ccc(Br)cc32)cc1 (configuration not stated)
COc1ccccc1CNC(=O)CCn1c(=O)c2ccccc2n(CC(=O)Nc2cccc(Cl)c2)c1=O
COc1ccc(CCNc2nc(-c3ccc(F)cc3)cc(C(F)(F)F)n2)cc1OC
CCc1ccc(Sc2cc(C(=O)NCCCOC(C)C)c3ccccc3n2)cc1
O=C(CSc1ncc(CO)n1Cc1ccc(Cl)cc1)NCc1ccc(F)cc1
COCCNC(=O)c1ccc2c(c1)N=C(C)c1cc(C)ccc1S2
Oc1ccc(Cl)c2c1CCC2
COc1ccccc1-c1cc2nc(C)c(CCC(=O)O)c(C)n2n1
O=C(CCS(=O)(=O)c1ccc2c(c1)NC(=O)CO2)Nc1cccc(C(F)(F)F)c1
CCCC[C@H]1C(=O)N(c2ccccc2)N(c2ccc(O)cc2)C1=O
COc1ccc(-n2c(C)nc3c(cnn3-c3ccc(F)cc3)c2=O)cc1
COc1ccc2cc(-c3nc(Cl)c4c5c(sc4n3)CC(C)CC5)c(=O)oc2c1 (configuration not stated)
O=C(OCc1ccccc1)c1ccc(O)cc1
Cc1ccccc1C(=O)Nc1cc(C)c(O)c(-c2nc3ccccc3o2)c1
